PNC inhibitor: inhibitors of perinucleolar compartment assembly; PC3M PTB-GFP, PNC prevalence imaging, 16 h; active compounds read low; activity change (PNC), negative = inhibition, % at 10 µM; actives 3.1% (n = 140,000);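 active = readout at or below -70, meaning at least 70% loss of cells showing the perinucleolar compartment, a nuclear body marking cancer cells; inconclusive = readout between -30 and a set limit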;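 also: plate controls were DMSO wells for no effect and camptothecin positive control wells for full effect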
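PC3M cells stably expressing PTB-GFP, 750–1000 cells/well, treated 16 h at 37 °C with compound (23 nl of library stock), in duplicate. After paraformaldehyde fixation and Hoechst stain, imaged at 20x; PNC prevalence scored by image analysis.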
HPGD inh: HPGD (human) dehydrogenase inhibition; AID 894; P15428; actives 4.3% (n = 150,000); purified HPGD, NADH fluorescence kinetic, PGE2 substrate; Potency, µM, for inactives: at the top dose activity change, negative = inhibition, actives largely listed as inhibitors; also: potency is read from the fitted curve at half-maximal effect
Target sequence (P15428 whole entry, looked up): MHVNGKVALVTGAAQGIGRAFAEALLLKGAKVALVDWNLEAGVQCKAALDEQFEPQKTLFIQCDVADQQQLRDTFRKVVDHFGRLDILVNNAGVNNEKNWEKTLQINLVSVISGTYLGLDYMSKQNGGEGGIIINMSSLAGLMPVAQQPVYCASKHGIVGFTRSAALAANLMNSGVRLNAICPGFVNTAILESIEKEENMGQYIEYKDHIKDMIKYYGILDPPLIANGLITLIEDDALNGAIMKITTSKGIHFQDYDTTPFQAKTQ
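20 nM HPGD preincubated 15 min at room temperature with compound in 50 mM Tris-HCl pH 8, 0.01% Tween 20. Started with 1 mM NAD+ and 30 uM prostaglandin E2; NADH fluorescence (360/450 nm) read 5 times over 30-s intervals, last minus first.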
ALDH1A1 inh: inhibitors of human aldehyde dehydrogenase 1A1; actives 7.3% (n = 220,000); P00352; Potency, µM (doses to about 75.3 µM), for inactives: at the top dose activity, negative = inhibition, most hits filed as inhibitors; Purified ALDH1A1, NADH fluorescence, propionaldehyde substrate; AID 1030;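 also: potency is read from the fitted curve at half-maximal effect; plate controls were no enzyme wells and a reference inhibitor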
* = called active by the depositor; ? = inconclusive; nt = no result shown; [ ] = dose if it differs, or a comment. Rows were chosen to be rich in hits. Some 11% of all compounds tested hit in one or more screens of this group. Unless noted, calls follow the shape of the dose curve; as a rule, active = well fitted inhibition curve with a large enough effect (not every such curve was filed as active); inconclusive = small, poorly fitted or top-dose-only effect, or another doubt; inactive = no such curve, though single readings can be large or run the other way. Unless noted, % is scaled to controls: 0 for no effect and ±100 for the full control effect.

SMILES	PNC inhibitor	HPGD inh	ALDH1A1 inh
O=C(O)CCC(=O)N1CCN(c2cccc(Cl)c2)CC1	0.3	-6.5%	28.2µM*
Cc1cccc(OCCn2nc(C(=O)O)c3ccccc3c2=O)c1	-26.8	28.2µM*	-11.8%
N#CCCS(=O)(=O)c1nnnn1-c1ccccc1	?	?	0.447µM*
CCOC(=O)c1[nH]n(-c2ccc(Cl)cc2)c(=O)c1C	-114.2*	-6.5%	?
Cc1ccc(C(=O)c2c[nH]c(C(=O)NCc3cccnc3)c2)cc1	14.4	25.1µM*	?
Cc1cc(N)ccc1N1CCCC1	26.0	-5.4%	25.1µM*
Cc1ccc(/C=C2\OC(=O)c3ccccc32)cc1	-8.9	?	?
CCOC(=O)C1Oc2ccccc2C(c2ccccc2)=C1C(C)=O (centres undefined)	nt	-15.1%	?
O=C(CCSc1ccccc1)NCC1CCCO1 (centres undefined)	?	15.8µM*	-1.7%
COCCCN(C(=S)NC(=O)C12CC3CC(CC(C3)C1)C2)c1c(N)n(Cc2ccccc2)c(=O)[nH]c1=O	nt	nt	-8.1%
O=C(NCc1cccc(CNC(=O)C(=O)NCc2ccco2)c1)C(=O)NCc1ccco1	nt	nt	0.0%
CCc1nnc(NS(=O)(=O)c2ccc(Nc3ccc([N+](=O)[O-])c4nonc34)cc2)s1	nt	nt	-6.2%
COc1ccc(-c2cc(N)n(S(=O)(=O)c3ccc(F)cc3)n2)cc1OC	5.9	-15.4%	?
COC(=O)c1ccc(NC(=O)C2CCCN2S(=O)(=O)c2ccc(F)cc2)cc1 (centres undefined)	-26.7	-4.7%	3.5%
O=C(NCc1cccs1)c1nc2c(nnn2Cc2ccccc2Cl)c(=O)[nH]1	-18.7	6.31µM*	-1.0%
CCS(=O)CCSc1nc2ccccc2s1 (centres undefined)	97.4	15.8µM*	?
Cc1cccc(C)c1OCCn1nc(C(=O)O)c2ccccc2c1=O	38.4	-20.4%	0.5%
O=C(CSc1ccsc1[N+](=O)[O-])N1CCN(c2ccc(Cl)cc2)CC1	-17.1	-18.5%	-5.0%
CCOC(=O)c1sc(NC(=O)Nc2ccc(Cl)cc2)nc1C	37.8	?	?
COc1ccc2c(=O)c3c(=O)n(Cc4ccco4)c(-c4ccccc4)nc3oc2c1	19.8	-19.1%	22.4µM*
CC(=O)/C=C/n1c(=S)oc2ccccc21	?	-20.7%	7.94µM*
N#Cc1c(NC(=O)CSc2ncn[nH]2)sc2c1CCCC2	13.6	-18.3%	-15.0%
N#Cc1ccc(CN2CCCC3(CCN(C(=O)c4ccncc4)CC3)C2)cc1	nt	-4.0%	-1.6%
O=C(O)CCCc1nc2ccccc2s1	50.3	-7.7%	-0.1%
COC(=O)c1cccc(NC(=O)CCc2cc(OC)c(OC)c(OC)c2)c1	?	-13.9%	-1.9%
SMILES	PNC inhibitor	HPGD inh	ALDH1A1 inh
O=C(Nc1cccc(F)c1)N1CC[C@@]2(CCCN(C(=O)c3ccncc3)C2)C1	nt	1.0%	15.2%
Cn1c(CNS(=O)(=O)c2ccc(F)cc2)n[nH]c1=S	-29.6	-14.7%	7.4%
Cc1cccc(N2CCN(C(=O)Cn3sc4nc(C)cc(C)c4c3=O)CC2C)c1 (centres undefined)	17.4	3.16µM*	3.55µM*
COc1ccccc1/C=N/NC(=O)CCn1cnc2ccccc21	?	-17.2%	7.1%
O=C(CCSc1ccccc1)NC(=O)COC(=O)c1ccc(OC(F)F)cc1	31.2	nt	?
O=C(CCc1nc2cccnc2n1Cc1ccccc1)NCCc1ccc(Cl)cc1	12.4	-5.2%	-2.0%
COc1cc(C)cc(OC)c1/C=C\C(=O)O	nt	-2.2%	18.7%[13.5 µM]
CC1(C)COC(c2coc3ccccc3c2=O)OC1	10.0	-7.1%	9.6%
CC(C)c1ccc(NC(=S)Nc2ccc3cn[nH]c3c2)cc1	nt	nt	18.9µM*
Cc1nc2ccccc2nc1SCC(=O)c1ccccc1	38.9	-19.2%	22.4µM*
Cn1c(CNC(=O)c2ccc(Cl)cc2)nnc1SCC(=O)Nc1sc2c(c1C#N)CCCC2	9.3	-8.9%	?
CCC(=O)c1ccc(O)cc1	20.1	-13.6%	7.4%
CCOC(=O)C1=C(CSc2nncn2C)NC(=O)NC1c1cc(OCC)ccc1OCC (centres undefined)	-18.9	-8.5%	0.5%
COc1ccc(NC(=O)CSc2nnc(-c3ccccc3C)n2N)cc1OC	3.9	nt	1.6%
Brc1ccc(N=C(c2ccccc2)c2ccncc2)cc1	47.3	-4.5%	1.8%
